RGS4-Gao reg: human RGS4-Galphao interaction regulation. AID 1415. 220,000 compounds, 0.33% hits. Multiplexed bead flow cytometry, RGS4-Galphao binding; actives lie on both sides. binding response (% of control), % at 10 µM; in the data active means binding response below about 49% or above about 150%; inactive means in between;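 further: fluorescent Galphao activated with aluminum fluoride binding bead-coupled RGS4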
Target sequence (P09471 whole entry, looked up): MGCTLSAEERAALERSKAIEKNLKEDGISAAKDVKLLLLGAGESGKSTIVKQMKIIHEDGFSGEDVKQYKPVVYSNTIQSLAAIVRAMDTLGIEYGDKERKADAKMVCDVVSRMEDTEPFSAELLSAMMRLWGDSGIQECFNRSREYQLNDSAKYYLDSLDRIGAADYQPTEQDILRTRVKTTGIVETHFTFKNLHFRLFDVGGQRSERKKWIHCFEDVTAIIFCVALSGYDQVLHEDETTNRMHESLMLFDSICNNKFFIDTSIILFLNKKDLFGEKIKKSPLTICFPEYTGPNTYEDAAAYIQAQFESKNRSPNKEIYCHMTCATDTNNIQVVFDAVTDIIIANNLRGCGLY
GSH fluor: GSH bead compound fluorescence profile; fluorescence (KMESF) at 10 µM; GSH beads flow cytometry, compound fluorescence 488/530 nm; hits give high values; 190,000 compounds, 0.25% hits; in the data active means fluorescence above about 89;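 further: glutathione beads carrying GST-tagged Bcl family fusion proteins plus one bare bead set; values are compound well signal with DMSO vehicle wells as background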
RGS16-Gao: regulators of human RGS16-Galphao interaction; O15492+P09471; bead-based flow cytometry RGS16-Galphao binding, fluorescence; actives lie on both sides; binding response (% of control), % at 10 µM; 220,000 compounds, 0.38% hits;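 further: Galphao activated by GDP with aluminum fluoride before binding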
RGS7-Gao: modulates binding of RGS7 to human Galphao; Multiplexed bead flow cytometry; actives lie on both sides; binding response (% of control), % at 10 µM; 220,000 compounds, 0.35% hits; in the data active means binding response below about 49% or above about 150%; inconclusive means no clear call, values can overlap the other calls; inactive means in between;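 further: fluorescent Galphao held in activated GDP-AlF4 state binding bead-coupled RGS7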
RGS8-Gao: modulates binding of RGS8 to human Galphao. P09471. multiplexed bead flow cytometry; actives lie on both sides. response (percent of control binding), % at 10 µM. 220,000 compounds, 0.34% hits. AID 1423; in the data active means response below about 60% or above about 140%; inactive means in between;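 further: Galphao activated as the GDP aluminium fluoride complex binding bead-coupled RGS8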
Avidin fluor: avidin bead compound fluorescence profile. 220,000 compounds, 0.38% hits. fluorescence (KMESF) at 10 µM. AID 1775. Avidin beads, compound fluorescence 488/530 nm, flow cytometry; hits give high values; in the data active means fluorescence above about 47
RGS-Gao: RGS4-Galphao interaction regulator (human); multiplexed bead flow cytometry, RGS–Galpha-o binding; shares compounds with RGS16-Gao; 1,600 compounds, 99% hits; RGS4–Galpha-o binding response, % at 10 µM;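 further: fluorescently labeled Galpha-o bound to GDP with aluminium fluoride binding biotinylated RGS beads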
Avidin counter: biotin-avidin bead binding disruption counter-screen; shares compounds with RGS16-Gao; streptavidin beads, fluorescein-biotin binding, flow cytometry; inhibition, % at 10 µM; 1,700 tested, under 10 active;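 active means inhibition above 50%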;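 further: median green fluorescence of gated singlet beads compared with DMSO control wells; 0% = DMSO wells and 100% = complete loss of bead fluorescence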
RGS8-Gao confirm: confirmation of regulators of human RGS8-Galphao interaction; shares compounds with RGS16-Gao; bead-based flow cytometry RGS8-Galphao binding, fluorescence; actives lie on both sides; binding response (% of control), % at 10 µM; 1,700 compounds, 3% hits; in the data active means binding response below about 72% or above about 130%; inactive means in between;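 further: Galphao activated as GDP AlF4 complex before binding bead RGS8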
RGS7-Gao confirm: confirmation of regulators of human RGS7-Galphao interaction; AID 1837; shares compounds with RGS16-Gao; bead-based flow cytometry RGS7-Galphao binding; actives lie on both sides; 1,700 compounds, 7.8% hits; response (percent of control binding), % at 10 µM; in the data active means response below about 75% or above about 130%; inactive means in between;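 further: fluorescent Galphao activated with GDP and aluminum fluoride binding bead-coupled RGS7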
RGS16-Gao single: confirmation of regulators of human RGS16-Galphao interaction | bead-based flow cytometry, RGS16-Galphao binding; actives lie on both sides | response (% of control binding), % at 10 µM | 1,700 compounds, 4% hits | shares compounds with RGS16-Gao | AID 1838; in the data active means response below about 74% or above about 130%; inactive means in between;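 further: Galphao activated as the GDP aluminium fluoride complex binding bead-coupled RGS16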
RGS4-Gao single: RGS4-Galphao interaction regulation, single point confirmation; shares compounds with RGS16-Gao; RGS4-Galphao binding, multiplexed bead flow cytometry; actives lie on both sides; binding response (% of control), % at 10 µM; 1,700 compounds, 4% hits; in the data active means binding response below about 74% or above about 130%; inactive means in between
RGS19-Gao conf: RGS19-Galphao interaction regulation, single point confirmation | shares compounds with RGS16-Gao | bead-based flow cytometry RGS19-Galphao binding; actives lie on both sides | response (percent of control binding), % at 10 µM | 1,700 compounds, 5% hits | AID 1841; in the data active means response below about 50% or above about 160%; inactive means in between;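 further: 100% = no compound control and 0% = blank background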
Target sequence (P09471 whole entry, looked up): as above
Target sequence (P49795 whole entry, looked up): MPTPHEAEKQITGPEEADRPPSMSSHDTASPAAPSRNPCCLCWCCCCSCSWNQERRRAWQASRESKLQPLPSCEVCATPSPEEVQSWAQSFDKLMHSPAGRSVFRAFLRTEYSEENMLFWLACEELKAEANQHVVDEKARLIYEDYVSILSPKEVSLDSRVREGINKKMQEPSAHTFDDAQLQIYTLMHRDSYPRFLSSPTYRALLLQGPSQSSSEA
Active calls of the source: *; ? = inconclusive; . = not tested or not shown; [ ] = dose if it differs, or a comment. A selection: hits, their analogues and other compounds. The true share with any hit is near 1.2%. Unless noted, how the calls were made is not given here.

SMILES	RGS4-Gao reg	GSH fluor	RGS16-Gao	RGS7-Gao	RGS8-Gao	Avidin fluor	RGS-Gao	Avidin counter	RGS8-Gao confirm	RGS7-Gao confirm	RGS16-Gao single	RGS4-Gao single	RGS19-Gao conf
O=C(NCc1ccccc1)c1cc2ccccc2o1	103.0	11	105.6	110.1	102.3	13	.	.	.	.	.	.	.
COc1cccc(NC(=O)NCCc2ccc(Cl)cc2)c1	96	19	96	95	95	10	.	.	.	.	.	.	.
CCCN(Cc1ccccc1)C(=S)NC(=O)c1ccccc1[N+](=O)[O-]	99	22	101	97	100	12	.	.	.	.	.	.	.
Cc1ccc(/C=N/n2c(-c3ccncc3)n[nH]c2=S)cc1	63	11	-29	58	51*	3	63*	2	108	123	109	112	98
CCCCN1C=CC(=C2C(=O)c3ccccc3C2=O)C=C1	107.9	10	110.0	106.5	105.2	12	.	.	.	.	.	.	.
CCOC(=O)c1ccccc1-c1cn2cc(Cl)ccc2n1	99	15	102	?	99	14	.	.	.	.	.	.	.
O/C(=C\c1ccc2ccccc2n1)c1ccc(O)cc1O	102.0	7	101.7	100.1	102.0	26	.	.	.	.	.	.	.
CC[n+]1c(/C=C/C=C/N(C(C)=O)c2ccccc2)sc2ccccc21	14*	25	150	149	98	.	.	-3	117	243*[activator]	153*[activator]	163*[activator]	278*[activator]
CCn1c(/C=C/N(C(C)=O)c2ccccc2)[n+](CC)c2ccc(Cl)cc21	106	10	105	99	101	7	.	.	.	.	.	.	.
COc1ccc(CNC(=O)NCc2ccc(OC)c(OC)c2)cc1OC	115	37	137	157*[activator]	105	64*	115*	-1	96	97	97	97	94
Cc1cccc(-n2ncc3c(N4CCOCC4)ncnc32)c1	65	17	9	63	59*	3	65*	2	102	105	103	105	93
O=C(NC(c1ccccc1)C(Cl)(Cl)Cl)c1ccccc1 (configuration not stated)	98	9	100	97	101	6	.	.	.	.	.	.	.
COc1ccc(CC(=O)OCC(=O)NCc2ccccc2Cl)cc1OC	160*[activator]	15	176*[activator]	162*[activator]	159*[activator]	22	.	0	104	96	104	97	99
O=c1oc2ccccc2c(N2CCCCC2)c1[N+](=O)[O-]	100.8	4	103.3	102.4	100.2	13	.	.	.	.	.	.	.
CCCOC(=O)c1c(NC(=O)C2CCCO2)sc(C(=O)OC)c1C (configuration not stated)	102	12	55	114	88	0	.	.	.	.	.	.	.
CC1(C)CC(OC(=O)c2ccccc2)CC(C)(C)N1	100	9	102	102	101	18	.	.	.	.	.	.	.
COc1ccc(CNC(N)=O)cc1OC	101	52	102	103	102	12	.	.	.	.	.	.	.
CCCCC(CCC(=O)O)(C(=O)OCC)c1csc(Nc2ccc(C)cc2)n1 (configuration not stated)	1.7*	13	10.0*	-16*	12*	0	.	3	94	92	92	91	75
Nc1nnc(-c2ccc(Cl)c([N+](=O)[O-])c2)s1	103	24	99	?	98	9	.	.	.	.	.	.	.
CN1C(=O)C(O)(CC(=O)c2ccccc2O)c2cc(Br)ccc21 (configuration not stated)	117	26	252	112	148*[activator]	6	117*	-2	107	105	109	105	105
CC(C(=O)c1c[nH]c(C(N)=O)c1)c1ncc(C(F)(F)F)cc1Cl (configuration not stated)	53	11	49	51	58*	12	53*	-2	100	101	101	101	96
S=c1[nH]nc(-c2ccccc2)n1/N=C/C=C/c1ccco1	90	11	-0.4*	88	79	4	90*	1	93	116	96	103	71
CC1(C)Cc2ccccc2-c2nnc(-c3ccc4ccccc4n3)n21	78	17	19*	85	74	5	78*	1	104	101	106	105	93
Cc1ccc(C(c2sc3nc(C)nn3c2O)N2CCN(C(=O)c3ccco3)CC2)cc1 (configuration not stated)	97	14	23*	100	76	4	97*	0	99	96	99	99	90
O=P(COCCCCCOCP(=O)(c1ccccc1)c1ccccc1)(c1ccccc1)c1ccccc1	102	26	97	105	102	10	.	.	.	.	.	.	.
SMILES	RGS4-Gao reg	GSH fluor	RGS16-Gao	RGS7-Gao	RGS8-Gao	Avidin fluor	RGS-Gao	Avidin counter	RGS8-Gao confirm	RGS7-Gao confirm	RGS16-Gao single	RGS4-Gao single	RGS19-Gao conf
COc1ccc(/C=C\C(=O)NCc2ccc3c(c2)cc(C)n3C)cc1OC	79	15	23*	79	71	4	79*	.	.	.	.	.	.
O=C1CCCC2=C1C(c1cccs1)n1ncnc1N2 (configuration not stated)	202*[activator]	25	142	163*[activator]	105	80*	.	-1	93	61*	72*	74*	40*
COc1ccc(NC(=O)NCCc2ccc(Cl)cc2)cc1OC	7.0*	16	0.8*	-3.3*	12*	-1	.	1	106	104	106	103	103
CCOc1ccccc1C(=O)NCCC(=O)O	115.3	17	253.2	108.5	134.4	6	.	.	.	.	.	.	.
CCn1c(=O)n(CC(=O)N2CC(C)CC(C)C2)c(=O)c2ccccc21 (configuration not stated)	101	11	97	98	100	33	.	.	.	.	.	.	.
O=C(CCCN1C(=O)c2ccccc2C1=O)Nc1cccc(S(=O)(=O)NC2=NCCC2)c1	100.8	12	101.0	?	101.3	10	.	.	.	.	.	.	.
